Laboratory results from the supplement of paper PMC6555819.

Columns and labels:
Experiment in all cases: PBM binding z-score (relative to random genomic background probes); higher = stronger binding; sequences stand for … in GC…GCGATTGACAGCGTAGAATGAAGG
[1] = test system: RARb homodimer (NR concentration 270 nM)
Summary of the method: (§1)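 Probes were double-stranded and carried 34-nt variable regions with direct-repeat seeds, single-nucleotide variants, half-site ablations and random human genomic background sequences, printed on custom Agilent 4×180K protein-binding microarrays. Arrays were incubated 1 h with ligand-free nuclear receptor dimers in PBS pH 7.4, 2% milk, 0.02% Triton X-100, 1 mM DTT, 0.2 mg/mL BSA and 0.4 mg/ml salmon testes DNA. Antibodies against each partner (one per run) detected binding, and scanned fluorescence was regression-normalized. Binding z-scores use the random background probes as reference.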

[2] = test system: RARg:RXRa (NR concentration 270 nM, RXRa partner concentration 90 nM)
Summary of the method: as §1

[3] = test system: RARg homodimer (NR concentration 270 nM)
Summary of the method: as §1

[4] = test system: RXRa DBDmut IVT, anti-RXR (DBD mutation: RXRa K156A/R161A, NR concentration 90 nM)
Summary of the method: as §1

[5] = test system: RXRa homodimer (NR concentration 180 nM)
Summary of the method: as §1

[6] = test system: THRa:RXRa (NR concentration 90 nM, RXRa partner concentration 90 nM)
Summary of the method: as §1

[7] = test system: THRa homodimer (NR concentration 90 nM)
Summary of the method: as §1

[8] = test system: VDR:RXRa (NR concentration 270 nM, RXRa partner concentration 90 nM)
Summary of the method: as §1

[9] = test system: VDR homodimer (NR concentration 270 nM)
Summary of the method: as §1

Sequence	PBM binding z-score [1]	PBM binding z-score [2]	PBM binding z-score [3]	PBM binding z-score [4]	PBM binding z-score [5]	PBM binding z-score [6]	PBM binding z-score [7]	PBM binding z-score [8]	PBM binding z-score [9]
TAGCCTAGGTCATTCAGGGGCGAGTATAGAAAGC	2.77	4.27	3.93	2.29	2.79	4.54	0.866	4.57	1.68
GCTCGGAGGACAAGGTCAGATCTTTGTCCGTAGA	3.06	3.19	3.28	0.628	2.46	3.17	1.58	1.61	0.872
TAGCCTAGGTCATGCGGGCCCGTATAGTGTCGGC	2.9	3.77	4.19	0.324	3.06	3.06	1.33	1.97	0.149
GCTGCTAGGTCAGGTTGGGCAGCTAACGGGTACG	2.36	2.43	3.88	0.101	0.717	1.91	0.583	-0.00639	0.178
AGAATGAGGTTAAGATCAGGGAGACAGAATACAT	1.15	1.94	1.5	1.06	2.49	2.55	0.979	1.24	0.818
TCAGACAGGTGAAGGTATCTCAGGTACGCAGTCG	0.873	0.518	0.586	1.55	0.95	1.2	0.503	0.814	0.113
ATCGAAAGGTCGTGAGGTGGGTATACAGAAAGGC	2.93	4.59	3.86	1.52	5.16	2.6	0.377	3.58	1.38
ATCGAAAGGTCGACGTGGTGAGTATACACCGTTT	2.74	4.04	4.24	1.23	4.03	1.89	-0.255	2.73	0.481
TTACCAAGGTGAGCTGAGGACGTTGATCCAACTC	0.308	0.112	0.436	-0.741	-0.041	4.53	1.6	0.98	-0.0863
TCTTGTAGATCAATAGAGGTTAAGCAAGTGCGCT	1.25	0.719	0.343	0.564	1.32	2.68	-0.555	2.4	0.376
TCTTGGAGATCAAAGGTTAAGAAAGCCGAAGCCT	1.18	2.07	0.819	0.202	4.66	1.4	-0.671	1.57	-0.245
GTACCAAGGTGAATAAGTCGTTGATGAGTAGGCG	0.43	0.827	0.671	-0.0366	0.742	1.21	0.531	0.0767	0.148
TCATATAGGTAAAGGTGAAAGTAGAACGATATGA	1.35	1.71	1.43	0.637	2.2	1.36	-0.513	1.01	-0.148
CCTGCTAGGTCAATGATCAGCTAAAGCAGCTCGC	2.32	3.18	4.16	1.82	1.83	1.99	-0.185	0.447	-0.421
TCTTGTAGATCAATAGATGTTAAGAAAGTGCGCT	-0.256	0.00708	0.206	0.767	0.395	-0.118	-0.769	0.468	-0.147
ATCGAAAGGTCGACGAGGTGGGTATACACCGTTT	2.71	4.03	3.85	0.746	4.17	2.51	-0.214	4.34	0.638
TCTTGTAGATCAGCAGGTTAACAAAGCTGGCCAA	0.38	0.348	-0.352	0.44	0.609	0.517	-0.468	0.696	-0.328
CGTCCAAGGTCAGAGAGGTCGGTGAATGCCGAGT	4.09	4.84	5.91	2.7	3.93	3.66	1.38	6.24	3.09
TCATATAGGTAGAAGGTGAAAGTCGGTGTGGTAA	1.02	0.662	0.283	2.05	1.18	0.699	0.397	0.866	0.453
CGTCCAAGGTCAATGCTAGGTCAGTGATAGCATT	5.15	7.48	6.91	3.87	5.32	4.38	3.02	4.92	3.54
TCAGATAGGTAAAAGGTGAAAGTCGGTGTGGTAA	2.19	1.89	0.855	1.85	3.06	1.76	0.528	0.851	0.262
ACTAGCAGGCCAAGTTTGGGTTACTCAAACAAAG	0.5	0.339	0.295	-0.22	-0.21	0.547	-0.383	-0.254	-0.21
TAGCCTAGGTCATTCAGGGTCCAGTATAGAAAGC	3.02	4.74	4.16	2	3.11	4.2	0.899	4.41	2.74
ATCAAAAGGTCGTGAGGTGAGTATACAGAAAGGC	3.41	4.87	4.4	1.25	5.51	3.49	1.89	3.92	1.49
CGAACTAGGTCATCCAGGACAGGGAATACATTGA	2.82	3.79	4.29	2.17	2.65	3.52	1.93	4.1	1.73
CCTTGCGGGTCACTCCAGGTTATAGCATCGGAGT	2.74	3.99	3.63	1.43	3.78	4.98	0.573	3.51	1.2

Sequence	PBM binding z-score [1]	PBM binding z-score [2]	PBM binding z-score [3]	PBM binding z-score [4]	PBM binding z-score [5]	PBM binding z-score [6]	PBM binding z-score [7]	PBM binding z-score [8]	PBM binding z-score [9]
TCTTGTAGATCAAGCAGGGTAAGAAAGCCTGAGT	-0.297	-0.27	-0.38	0.436	-0.147	1.2	-0.451	0.33	0.209
ACTAGTTGGTCAGCTGAGGTCACACATAATTCGG	4.45	4.1	4.13	1.13	3.93	4.88	5.2	4.49	3.19
TCTCTTAGTTGATTAGGGCAACCGAAACAGCGGA	0.99	0.874	0.649	1.47	0.82	0.934	0.61	0.558	0.608
CAGCCTAGGTCAGGCCCAGTATAGGAGGAACGTT	2.11	2.54	3.21	-0.298	1.14	1.66	0.183	-0.208	-0.788
CAAATTAGGTCACCGGAAGGTCAAAGTCCGCATG	5.53	8.32	7.57	2.34	6.18	4.78	3.89	5.86	3.8
ATCTCTAGGTAAGACTCAGTTCAGGGAAGAACGC	0.949	0.767	0.451	0.408	0.569	1.12	0.955	1.06	1.72
TGTCAAAGTTCAATGGTAACGTAAGTATCCACAC	3.32	4.79	5.39	3.67	3.74	1.39	-0.627	3.81	3.52
ATATGTAGGTTACATCCGGGTAATTCAGGCTATG	0.673	1.08	1.06	0.788	0.887	2.3	0.727	0.536	0.278
CCAGACAGGTGAGAATGTAACTCAGCCTCGATTA	-0.0133	0.273	0.342	0.0123	0.179	-0.103	-0.12	-0.0872	-0.0924
TTACCAAGGTGAGCTGAAGTCGTTGATCCAACTC	-0.14	0.0635	-0.108	-0.671	0.0519	0.821	-0.297	-0.383	-0.905
TCTCGGAGGACACGAAGGTCAGAGCGTTCCAGAG	3.79	3.32	3.84	0.548	1.94	2.99	0.835	2.42	1.2
CCTTACGGGTCAAGGCTATAGCACGGGTGGTACG	2.91	4.66	4.36	0.343	5.14	2.39	-0.0277	2.77	0.575
GCTACTAGGTCAACTGATGGTCAGCTAAAGCTCG	3.31	5.27	5.19	1.63	3.06	2.9	0.994	1.79	0.21
CCTTGGAGGACAGAAGGTCAGAGCTGTCCGCTTT	3.56	3.54	3.38	0.276	1.95	2.22	0.0306	1.12	0.62
CGTCCAAGGTCAGCAGGTCAGCGAAAGCGACGTG	5.14	6.69	7.16	2.52	5.67	4.07	2.74	4.26	1.83
TACCCTAGGTCAGATCGGGCCAGTATACGCTATA	2.63	2.98	3.5	0.165	1.54	4.19	0.64	1.17	0.268
CGAACTAGGTCATCCCGGACAGTGAATACATTGA	2.84	3.68	4.66	2.33	2.6	2.86	1.4	3.63	1.91
ATATGTAGGTTAGCTGGGGGCATTCAGACTAGGC	2.15	2.32	2.43	1.71	1.67	4.62	1.84	4.08	2.94
GCTAACAGGCCATTTGGGTCACTCAATGACGGGC	2.13	1.1	1.63	0.69	1.06	2.13	0.884	1.45	0.601
GCGACTGGGGCAAAGCAGGGTACCATAAGGTTGG	0.665	0.296	0.341	-0.678	0.287	1.61	-0.383	-0.276	-0.139
CGTCCAAGGTCAATCCTAGGTCAGTGAAAGCATT	5.21	7.69	6.57	3.57	5.38	4.72	3.63	4.96	3.06
CCTATTAGTTGACCTTAAGGGCAACCGAAGCTCG	4.16	4.56	3.45	1.41	4.9	4.36	5.34	3.66	2.12
CGTCCCAGGTCAAAGGTCAGTGAAGAGATGACGG	5.2	7.98	7.02	2.62	9.93	4.99	2.8	6.07	2.7
CCTTACGGGTCACTGACAGGTTATAACATTTGGA	3.33	5.87	4.56	1.78	5.31	3.12	0.436	3.84	1.21
TCGAGTACGTTAGTCGGGGCATTCAGCCAACATA	0.0909	-0.237	-0.247	3.19	-0.238	-0.142	-0.507	0.707	1.51
TCTAGTTGGTCACGGAGGTCACTCACGACGGGTA	4.12	4.23	4.31	1.24	3.96	3.23	2.26	5.6	2.93
